Screening results as filed in PubChem BioAssay.
Sampled rows, rich in hits. Any-hit rate of the full collection: about 2.7%.
F508del corr = CFTR F508del correction in bronchial cells; CFBE cells, YFP halide quenching; stimulated with forskolin plus potentiator P3; % fluorescence drop versus neutral controls; hit rate 0.36% among 350,000; activity (quench increase), % at 7.58 µM; AID 720511;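 active means mean added fluorescence quench of at least 8% versus neutral control, with both replicates also reaching 8%; inconclusive means only one of the mean or replicate conditions met; inactive means mean below 8% and not both replicates reaching 8%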;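 further: cells transiently co-express mutant CFTR-F508del with the halide-sensitive YFP; corrector assay measuring rescue of mutant channel to the surface after 24 h compound exposure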
Wnt act = activators of Wnt/beta-catenin signaling; Wnt/beta-catenin reporter cell assay, activator, plate reader; activation, % at 9.35 µM; hit rate 1.2% among 300,000; AID 743398; in the data active means activation above about 30%, passing the limit was not always enough; inconclusive means no clear call, values can overlap the other calls;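 further: 0% = neutral control wells and 100% = positive control wells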
MITF TRPM1 HTS = activators of MITF-driven TRPM1 promoter activity in SK-MEL-5 cells. hit rate 0.75% among 300,000. activation, % at 12.5 µM. SK-MEL-5 TRPM1-promoter luciferase, 24 h; % of positive control, neutral wells = 0;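 active means mean activation of at least 80% with every replicate also reaching 80%; inconclusive means mean reaches 80% but some replicate falls short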;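 further: 0% = neutral control wells and 100% = parthenolide positive control wells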
INS-1E GSIS act = GLuc luminescence reporter in INS-1E cells, primary screen for activators of glucose-dependent secretion of insulin | hit rate 0.61% among 370,000 | INS-1E GLuc reporter insulin secretion, 2-3 h | activation, % at 16.6 µM;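 active means lowest replicate activation of at least 40%, so every replicate reaches that level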;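 further: 0% = median of neutral control wells and 100% = median of IBMX positive control wells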
HIV Env fusion = HIV envelope-mediated fusion inhibition; HeLa-JRFL Env/CEM21 cell fusion, luciferase; AID 651610; inhibition, % at 12.3 µM; hit rate 1.1% among 360,000;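 active means mean replicate inhibition score of at least 50 and every replicate individually at or above 50; inconclusive means only one of the two criteria met; inactive means mean below 50 and not all replicates reaching 50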;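 further: 0% = plate neutral controls and 100% = maraviroc near 300 nM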
* hit, by the source's call; ? = inconclusive; · = no result given; [ ] = another dose, or the depositor's remark.

SMILES	F508del corr	Wnt act	MITF TRPM1 HTS	INS-1E GSIS act	HIV Env fusion
C[C@@H]1CN([C@@H](C)CO)C(=O)c2cc(NC(=O)c3ccccc3)ccc2O[C@@H](C)CCCCO[C@H]1CN(C)CC1CCCCC1	-1	·	·	-13	63*[16.7 µM]
CCCN1[C@@H]2c3ccc(-c4ccccc4)c(=O)n3C[C@@H]2[C@@H](CO)[C@@H]1C(=O)N1CCOCC1	·	·	·	5	·
Cn1cnc([N+](=O)[O-])c1S(=O)(=O)Nc1ccccc1	-1	-6	-6	-9	26
C[C@H]1CN([C@@H](C)CO)C(=O)c2cc(-c3cccc(F)c3)cnc2O[C@@H]1CN(C)C(=O)C1CCC1	0	·	·	-10	3[16.7 µM]
CNc1nc(Sc2cccc(C(F)(F)F)c2)cc(C(F)(F)F)n1	·	-29	·	11	-298
O=C(Nc1cccc(Cl)c1)c1cnn2cccnc12	·	·	89*	58*	-162
COc1ccc(NC(=O)Nc2nnc(-c3cccs3)s2)cc1	-1	41*	98*	-12	-51
CCCC(=O)Nc1ccc2c(c1)C(=O)N(C)[C@H]1CC[C@@H](CC(=O)NCc3ccccc3Cl)O[C@H]1CO2	0	·	·	-17	·
C/C(=N\OCc1ccc(C#N)cc1)c1ccc(S(=O)(=O)N(C)C)cc1	0	23	96*	4	-6
CCC(=O)N(C)C[C@H]1Oc2cc(-c3ccccc3OC)ccc2S(=O)(=O)N([C@H](C)CO)C[C@@H]1C	0	·	·	23	-12[16.7 µM]
CO[C@@H]1CN(C)C(=O)c2cc(NC(=O)Nc3ccccc3F)ccc2OC[C@H](C)N(CC2CC2)C[C@H]1C	-2	·	·	-5	·
COC(=O)CCC(=O)COc1ccc(OC)cc1C#N	·	·	114*	-2	·
O=C(CCc1nnc(C2CCCCC2)o1)N1CCN(c2ccccc2F)CC1	-1	33*	74	-6	-29
C[C@H]1CCCCO[C@@H](CN(C)Cc2ccc(C(F)(F)F)cc2)[C@@H](C)CN([C@@H](C)CO)C(=O)c2cc(NC(=O)Nc3ccc(C(F)(F)F)cc3)ccc2O1	0	·	·	15	82*[16.7 µM]
CC(C)NC(=O)Nc1ccc2c(c1)C(=O)N([C@@H](C)CO)C[C@H](C)[C@@H](CN(C)C(=O)CCC(F)(F)F)OCCCC[C@H](C)O2	2	·	·	-10	15[16.7 µM]
N/C(=N\OC(=O)c1ccccc1)c1ccccn1	·	-3	-56	8	-15
Cc1ccc(C(=O)c2sc(Nc3ccccc3)c(C#N)c2N)cc1	·	-1	-16	43*	5
CC(C)c1ccc(NC2CCCN(C(=O)c3cccnc3)C2)cc1 (stereo not given)	0	-2	-4	76*	16
O=C(CSc1ncc(-c2ccccc2)[nH]1)Nc1ccccc1F	0	19	88*	-11	-38
O=C(C[C@@H]1CC[C@H](NC(=O)C2CCC2)[C@H](CO)O1)NCC1CC1	-2	·	·	3	4[16.7 µM]
O=C(c1cccs1)N1CCC2(O)CCCCC2C1c1ccc(F)cc1 (stereo not given)	·	-1	-10	54*	2
Cc1ccc(S(=O)(=O)Nc2ccc3c(c2)CC(=O)N([C@H](C)CO)C[C@H](C)[C@H](CN(C)S(=O)(=O)c2ccc(F)cc2)O3)cc1	-2	·	·	-8	110*[16.7 µM]
Cn1c(CCNC(=O)c2ccco2)nc2cc(NC(=O)c3ccco3)ccc21	·	39*	·	·	-67
c1c2c(cc3sc(N4CCOCC4)nc13)OCO2	·	·	·	·	-147
C[C@H](CO)N1C[C@H](C)[C@H](CN(C)CC2CC2)OCCCC[C@H](C)Oc2ccc(NC(=O)Nc3cccc4ccccc34)cc2C1=O	0	·	·	1	62*[16.7 µM]
SMILES	F508del corr	Wnt act	MITF TRPM1 HTS	INS-1E GSIS act	HIV Env fusion
CCCC(=O)N1CCC2(CC1)CN(C(=O)C1CCCC1)[C@H](CO)c1[nH]c3cc(OC)ccc3c12	-1	·	·	-13	·
CC1CCN(Cc2c(C(=O)N/N=C/c3cc(Cl)ccc3O)nnn2-c2nonc2N)CC1	2	-5	-36	9	24
CN(C)c1ccc(NC(=O)CSc2nc(N)c(C(=O)Nc3ccc(N(C)C)cc3)s2)cc1	·	16	7	2	41*
CCN(CC)c1ccc(/C=N/NC(=O)Nc2ccccc2)cc1	1	43*	50	-9	-52
Cc1ccc2c(Cl)c(C(=O)NCCc3ccccc3)sc2c1	·	·	106*	9	-46
C[C@@H]1CN([C@H](C)CO)C(=O)c2cc(-c3ccccc3)cnc2O[C@@H]1CN(C)C(=O)c1ccccn1	-3	·	·	10	-5[16.7 µM]
